Compounds with a hit are over-represented: about 3.5% of the library has one in this group of screens.
MITF primary = blocks human microphthalmia-associated transcription factor; actives 0.91% (n = 650,000); O75030; inhibition, % at 2.6 µM; AlphaScreen MITF homodimerization, bead proximity signal; in the data active = inhibition above about 50%;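 also: 0% = vehicle wells with protein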
Target sequence (O75030 whole entry, looked up): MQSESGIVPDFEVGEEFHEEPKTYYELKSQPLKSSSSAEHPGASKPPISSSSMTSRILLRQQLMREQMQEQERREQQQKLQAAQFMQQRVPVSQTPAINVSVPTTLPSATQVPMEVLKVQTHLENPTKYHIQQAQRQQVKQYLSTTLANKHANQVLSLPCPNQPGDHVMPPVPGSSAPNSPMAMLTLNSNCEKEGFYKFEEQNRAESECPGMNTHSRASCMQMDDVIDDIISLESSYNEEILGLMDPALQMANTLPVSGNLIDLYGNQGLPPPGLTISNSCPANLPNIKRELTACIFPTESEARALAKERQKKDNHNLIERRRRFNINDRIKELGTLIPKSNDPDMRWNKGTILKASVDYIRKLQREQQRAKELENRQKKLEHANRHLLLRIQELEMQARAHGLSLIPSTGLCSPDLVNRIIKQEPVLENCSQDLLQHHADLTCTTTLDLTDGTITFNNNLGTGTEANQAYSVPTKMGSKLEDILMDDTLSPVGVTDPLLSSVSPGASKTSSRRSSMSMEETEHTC
TEAD-YAP block = TEAD-YAP interaction inhibition | HEK-TIYL cells, TEAD-Gal4/YAP UAS-luciferase luminescence | inhibition, % at 9.12 µM | actives 1.4% (n = 640,000) | AID 1259422; in the data active = inhibition above about 32%;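 also: 0% = median of test compound wells and 100% = reference inhibitor wells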
FBW7 act = human FBW7 E3 ligase activation, primary screen; normalized activity (activation), % at 26.1 µM; AlphaScreen FBW7–phospho-cyclin E peptide binding, activator screen; actives 0.13% (n = 650,000); in the data active = normalized activity above about 1.9%;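 also: purified mutant Fbw7 with reduced substrate affinity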
GPR151 activ = activates the human receptor GPR151; PathHunter beta-arrestin GPR151 cells, luminescence; AID 1508602; actives 1% (n = 650,000); Q8TDV0; activation, % at 11.2 µM; in the data active = activation above about 4.9%;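 also: 0% = median of compound wells and 100% = cells with positive control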
MITF inh conf = confirmation of human MITF inhibitors; shares compounds with MITF primary; AlphaScreen MITF homodimerization, biotin/His-MITF beads; inhibition, % at 2.6 µM; actives 16% (n = 4,700);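 active = inhibition above a cutoff derived from the DMSO control wells, cut at about 28% in these data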;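 also: 0% = MITF dimer wells with DMSO only; inhibitors lower the bead chemiluminescence by keeping MITF from dimerizing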
AlphaScreen DR = optically interferes with AlphaScreen signal in dose response; AlphaScreen optical interference counterscreen, cell-free; shares compounds with MITF primary; AID 1259373; IC50, µM; actives 6% (n = 480); call rule not given here
AS interf ctr = counter-screen: compounds optically interfering with AlphaScreen | shares compounds with MITF primary | LysRS AlphaScreen counterscreen, signal interference, triplicate | inhibition, % at 2.6 µM | actives 7.6% (n = 4,700) | AID 1259376;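 active = inhibition above a cutoff derived from the DMSO control wells, cut at about 30% in these data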
Active calls of the source: *.

Cc1ccc(C)n1C(CC(=O)O)c1cccc(Cl)c1 (stereo unspecified) was read as MITF primary 77*, TEAD-YAP block 3, FBW7 act 0, GPR151 activ 0, MITF inh conf 16 and AS interf ctr 7.
For O=C(N/N=C/c1ccc(O)cc1)c1cc(-c2ccc(Br)cc2)n[nH]1 the results were MITF primary 8, TEAD-YAP block 19, FBW7 act 0 and GPR151 activ 0.
For CCOC(=O)c1c(NC(=O)CSc2nnc(CNC(=O)c3ccccc3F)n2CCc2ccccc2)sc2c1CCCC2 the results were MITF primary -6, TEAD-YAP block -2, FBW7 act 0 and GPR151 activ 1.
O=C(/C=C/c1cccs1)Nc1cc([N+](=O)[O-])ccc1Cl was read as MITF primary 15, TEAD-YAP block -1, FBW7 act 0 and GPR151 activ 1.
Screening O=C(COc1ccc(Cl)cc1)NNC(=O)c1ccc(=O)[nH]c1 returned MITF primary 68*, TEAD-YAP block -1, FBW7 act 0, GPR151 activ 0, MITF inh conf -9 and AS interf ctr -7.
Screening Cc1ccc2nc(C3CCN(S(=O)(=O)c4ccc5c(c4)OCCO5)CC3)[nH]c2c1 returned MITF primary 66*, TEAD-YAP block 8, FBW7 act 0, GPR151 activ 1, MITF inh conf 12 and AS interf ctr 19.
`CCOC(=O)C1=C(O)CSC1=NC(=O)c1ccc(OC)cc1` gave MITF primary 52*, TEAD-YAP block -3, FBW7 act 0, GPR151 activ 0, MITF inh conf -17 and AS interf ctr -1.
For CN(C(=O)c1cccs1)C(Cc1ccccc1)C1CCN(C(=O)c2ccn(C)n2)CC1 (stereo unspecified) the results were MITF primary 74*, TEAD-YAP block -24, FBW7 act 2, GPR151 activ 0, MITF inh conf 6 and AS interf ctr -1.
Cc1cccc(NC(=O)CC(C)(C)C)c1C was read as MITF primary 2, TEAD-YAP block -4, FBW7 act 0 and GPR151 activ 0.
For CCOC(=O)C(=O)Nc1c(C(=O)OCC)oc2ccccc12 the results were MITF primary 8, TEAD-YAP block 4, FBW7 act 0 and GPR151 activ -1.
Cc1oc2c(c1C(=O)O)C(=O)c1ccccc1C2=O was read as MITF primary 0, TEAD-YAP block -6, FBW7 act 0 and GPR151 activ 1.
`Cc1ccc2c(CSc3n[nH]c(N)n3)cc(=O)oc2c1` gave MITF primary -2, TEAD-YAP block 5, FBW7 act 0 and GPR151 activ -1.
`COC(=O)c1ccc(C2CC(=O)N3C(=C2C#N)SCC3(O)c2ccc(C)cc2)cc1` (stereo unspecified) gave MITF primary 1, TEAD-YAP block 49*, FBW7 act 0 and GPR151 activ -2.
O=C(COc1ccccc1)N1CCCC(c2nnc(-c3cccs3)o2)C1 (stereo unspecified) was read as MITF primary 2, TEAD-YAP block 1, FBW7 act 0 and GPR151 activ 2.
Screening C/C(=N\OCC(O)CN1CCOCC1)C1COc2ccccc2O1 (stereo unspecified) returned MITF primary 51*, TEAD-YAP block -5, FBW7 act 0, GPR151 activ 0, MITF inh conf -2 and AS interf ctr 10.
For CC(C)CCN(CC(=O)NCC(F)(F)F)S(=O)(=O)c1ccccc1F the results were MITF primary -5, TEAD-YAP block 8, FBW7 act 0 and GPR151 activ 1.
Screening CCOc1ccc(C(=O)NC(=S)Nc2ccccc2C(=O)OC)cc1[N+](=O)[O-] returned MITF primary -6, TEAD-YAP block 0, FBW7 act 0 and GPR151 activ 2.
For COc1ccc(N2C(=O)NC(=O)/C(=C\c3ccc4c(c3)OCO4)C2=O)cc1 the results were MITF primary 0, TEAD-YAP block 7, FBW7 act 0 and GPR151 activ 2.
O=C(Nc1ccc(Cl)cc1Cl)N1CCN2C(=O)[C@@H]3CSCN3C(=O)[C@H]2C1 was read as MITF primary 70*, TEAD-YAP block 6, FBW7 act 0, GPR151 activ -1, MITF inh conf 66*, AlphaScreen DR >6.5 and AS interf ctr 0.
`CN1C(=O)/C(=C/c2c(NCc3ccccc3)nc3ccccn3c2=O)SC1=S` gave MITF primary 12, TEAD-YAP block -3, FBW7 act 0 and GPR151 activ 1.
For CCOC(=O)C1=C(C)N=c2s/c(=C\c3c(C)[nH]c4ccccc34)c(=O)n2C1c1ccccc1 (stereo unspecified) the results were MITF primary 66*, TEAD-YAP block 3, FBW7 act 0, GPR151 activ 3, MITF inh conf -7 and AS interf ctr -8.
Screening CC1CCC(N2CCN(Cc3ccco3)CC2)CC1 (stereo unspecified) returned MITF primary 71*, TEAD-YAP block 8, FBW7 act 0, GPR151 activ 0, MITF inh conf 27*, AlphaScreen DR >6.3 and AS interf ctr 12.
`CC(C)(C)OC(=O)N1C(C(=O)O)CSC1c1cc2c(cc1[N+](=O)[O-])OCO2` (stereo unspecified) gave MITF primary 60*, TEAD-YAP block -7, FBW7 act 0, GPR151 activ 0, MITF inh conf 72*, AlphaScreen DR >6.5 and AS interf ctr -5.
`Cc1ccc(C)n1-c1ccccc1C(=O)O` gave MITF primary 1, TEAD-YAP block 0, FBW7 act -2 and GPR151 activ 0.
Screening N#Cc1c(-c2ccc3c(c2)OCO3)nc(N2CCCCC2)[nH]c1=O returned MITF primary 80*, TEAD-YAP block 2, FBW7 act 1, GPR151 activ -1, MITF inh conf 78*, AlphaScreen DR >6.5 and AS interf ctr -7.
Screening CCOc1cc(CN2CCN(Cc3ccc(CC)cc3)CC2)ccc1OC returned MITF primary 59*, TEAD-YAP block 1, FBW7 act 0, GPR151 activ 0, MITF inh conf 5 and AS interf ctr -9.
For C=CCc1ccc(OCCN2CCN(CC)CC2)c(OC)c1 the results were MITF primary 71*, TEAD-YAP block -6, FBW7 act 0, GPR151 activ 0, MITF inh conf 4 and AS interf ctr 15.
Screening CCOCCCn1c(=O)c(C#N)cc2c(=O)n3ccccc3nc21 returned MITF primary 12, TEAD-YAP block 3, FBW7 act 0 and GPR151 activ 0.
CCC(Sc1nnc(-c2ccc(OC)c(OC)c2)c(-c2ccc(OC)c(OC)c2)n1)C(=O)N(CC)CC (stereo unspecified) was read as MITF primary -22, TEAD-YAP block -17, FBW7 act 0 and GPR151 activ 2.
CC(C)[C@H](Cn1nc(-c2cccs2)ccc1=O)NC(=O)c1ccc(=O)[nH]n1 was read as MITF primary -8, TEAD-YAP block 1, FBW7 act 0 and GPR151 activ 0.
